Test results: PubChem BioAssay (Tox21)
Values without a mark were called inactive. Records with an inconclusive call do not appear. A call without a number means that no potency is given here. Activity calls are given as the source filed them. The call rests on the fitted dose curve; in most records, active means well fitted curve in the direction sought with a large enough effect in the repeat runs; inconclusive means weak or mixed curves; inactive means no such curve, though single readings can be large; an effect the other way counts as inactive or inconclusive.

Legend:
[1] = A CellTox Green Cytotoxicity Assay to monitor cytotoxicity in HEK293 cells - 32 hour (AID 1224881); further: nearly all actives have a fitted effect of over 40% in size; further: potency means the concentration at half of the fitted maximal effect
In short: (§1)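 Fluorescence from a DNA-binding dye excluded by viable cells was measured repeatedly in the same HEK293 wells (600 cells/well) during continuous compound exposure at 37 C. Each assay gives one read point: 0, 8, 16, 24, 32 or 40 h.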

[2] = A CellTox Green Cytotoxicity Assay to monitor cytotoxicity in HepG2 cells - 0 hour (AID 1224882); further: nearly all actives have a fitted effect of over 35% in size
In short: (§2)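 Real-time cytotoxicity: fluorescence of a cell-impermeant cyanine dye binding DNA of dead HepG2 cells, measured repeatedly (0–40 h) during compound exposure at 37 C. Cells seeded 600/well with reagent, dosed after 5 h.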

[3] = A CellTox Green Cytotoxicity Assay to monitor cytotoxicity in HEK293 cells - 8 hour (AID 1224884); further: nearly all actives have a fitted effect of over 35% in size
In short: as §1

[4] = qHTS RealTime-Glo MT Cell Viability Assay in HepG2 cells - 16 hour (AID 1224885); further: nearly all actives have a fitted effect of over 50% in size
In short: (§3)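 Cells + NanoLuc/prosubstrate dispensed (600 cells/well) → 5 h at 37 C/5% CO2 → compounds in DMSO transferred → 40 h incubation at 37 C, luminescence read at 0, 8, 16, 24, 32, 40 h.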

[5] = qHTS RealTime-Glo MT Cell Viability Assay in HEK293 cells - 24 hour (AID 1224886); further: nearly all actives have a fitted effect of over 50% in size; further: potency means the concentration at half of the fitted maximal effect
In short: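 Tox21 10K qHTS, HEK293, 600 cells/well, RealTime-Glo reagent co-dispensed with cells; 5 h preincubation, compound by pintool, 37 C, luminescence at 0–40 h.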

[6] = qHTS RealTime-Glo MT Cell Viability Assay in HEK293 cells - 8 hour (AID 1224887); further: nearly all actives have a fitted effect of over 50% in size; further: potency means the concentration at half of the fitted maximal effect
In short: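 Luminescence, which tracks viable cell number through reduction of the prosubstrate to a NanoLuc substrate, was read over continuous 37 C culture. Cells (600/well) were premixed with reagent and rested 5 h before 23 nL of compound in DMSO was pinned.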

[7] = A CellTox Green Cytotoxicity Assay to monitor cytotoxicity in HEK293 cells - 16 hour (AID 1224888); further: nearly all actives have a fitted effect of over 35% in size; further: potency means the concentration at half of the fitted maximal effect
In short: as §1

[8] = qHTS RealTime-Glo MT Cell Viability Assay in HepG2 cells - 0 hour (AID 1224889); further: nearly all actives have a fitted effect of over 50% in size
In short: as §3

[9] = A CellTox Green Cytotoxicity Assay to monitor cytotoxicity in HepG2 cells - 8 hour (AID 1224890); further: nearly all actives have a fitted effect of over 45% in size
In short: as §2

[10] = A CellTox Green Cytotoxicity Assay to monitor cytotoxicity in HepG2 cells - 32 hour (AID 1224883); further: nearly all actives have a fitted effect of over 50% in size; further: potency means the concentration at half of the fitted maximal effect
In short: as §2

Structure (SMILES): Cc1cccc(OCCOc2cccc(C)c2)c1
- Potency [1]: inactive
- Potency [2]: inactive
- Potency [3]: inactive
- Potency [4]: inactive
- Potency [5]: inactive
- Potency [6]: inactive
- Potency [7]: inactive
- Potency [8]: inactive
- Potency [9]: inactive

Structure (SMILES): C=CC(C)(CCC=C(C)C)OC(=O)c1ccccc1 (configuration not stated)
- Potency [2]: inactive
- Potency [10]: inactive
- Potency [4]: inactive
- Potency [5]: inactive
- Potency [6]: inactive
- Potency [8]: inactive
- Potency [9]: inactive

Structure (SMILES): c1ccc(OCc2ccc(CCCN3CCOCC3)cc2)cc1
- Potency [1]: inactive
- Potency [4]: inactive
- Potency [7]: inactive
- Potency [8]: inactive

Structure (SMILES): O=[N+]([O-])c1cc[n+]([O-])cc1
- Potency [1]: inactive
- Potency [10]: inactive
- Potency [3]: inactive
- Potency [5]: inactive
- Potency [6]: inactive
- Potency [7]: inactive
- Potency [8]: inactive
- Potency [9]: inactive

Structure (SMILES): Oc1ccc(Cc2ccccc2)cc1
- Potency [2]: inactive
- Potency [3]: inactive
- Potency [4]: inactive
- Potency [5]: 36 µM (active)
- Potency [6]: 22.7 µM (active)
- Potency [8]: inactive

Structure (SMILES): C[C@H](CCC(=O)O)[C@H]1CC[C@H]2[C@@H]3[C@H](O)C[C@@H]4C[C@H](O)CC[C@]4(C)[C@H]3CC[C@]12C
- Potency [1]: inactive
- Potency [10]: inactive
- Potency [3]: inactive
- Potency [4]: inactive
- Potency [6]: inactive
- Potency [7]: inactive
- Potency [8]: inactive
- Potency [9]: inactive

Structure (SMILES): CC(C)(C)c1ccc(OCC2CO2)cc1 (configuration not stated)
- Potency [2]: inactive
- Potency [10]: inactive
- Potency [4]: inactive
- Potency [5]: inactive
- Potency [6]: inactive
- Potency [8]: inactive
- Potency [9]: inactive

Structure (SMILES): CC1(C)CCC(C)(C)c2cc(NC(=O)c3ccc(C(=O)O)cc3)ccc21
- Potency [1]: inactive
- Potency [10]: inactive
- Potency [3]: inactive
- Potency [4]: inactive
- Potency [7]: inactive
- Potency [9]: inactive

Structure (SMILES): Cc1cc(NC(=O)C(=O)O)cc(C)c1Oc1ccc(O)c2c1CCC2
- Potency [1]: inactive
- Potency [10]: inactive
- Potency [4]: inactive
- Potency [5]: inactive
- Potency [7]: inactive
- Potency [9]: inactive

Structure (SMILES): Cc1cccc(C(C)(C)C)c1O
- Potency [2]: inactive
- Potency [3]: inactive
- Potency [4]: inactive
- Potency [5]: inactive
- Potency [6]: inactive
- Potency [7]: inactive
- Potency [8]: inactive

Structure (SMILES): O=C(O)C1CCC(C(=O)O)CC1 (configuration not stated)
- Potency [1]: inactive
- Potency [10]: inactive
- Potency [4]: inactive
- Potency [5]: inactive
- Potency [7]: inactive
- Potency [8]: inactive
- Potency [9]: inactive

Structure (SMILES): c1ccc(-c2nc[nH]c2-c2ccccc2)cc1
- Potency [1]: inactive
- Potency [3]: inactive
- Potency [4]: inactive
- Potency [5]: inactive
- Potency [7]: inactive
- Potency [8]: inactive

Structure (SMILES): CNCC[C@@H](Oc1ccccc1C)c1ccccc1
- Potency [1]: inactive
- Potency [10]: inactive
- Potency [3]: inactive
- Potency [4]: inactive
- Potency [5]: inactive
- Potency [7]: inactive
- Potency [9]: inactive

Structure (SMILES): CC(C)CCCC(C)CCO (configuration not stated)
- Potency [1]: inactive
- Potency [3]: inactive
- Potency [4]: inactive
- Potency [5]: inactive
- Potency [6]: inactive
- Potency [7]: inactive
- Potency [8]: inactive
- Potency [9]: inactive

Structure (SMILES): N[C@H]1C(O)O[C@H](CO)[C@H](O)[C@@H]1O (some centres not stated)
- Potency [1]: inactive
- Potency [10]: inactive
- Potency [4]: inactive
- Potency [5]: inactive
- Potency [6]: inactive
- Potency [7]: inactive
- Potency [8]: inactive

Structure (SMILES): ClC(Cl)(Cl)c1ccc(C(Cl)(Cl)Cl)cc1
- Potency [2]: inactive
- Potency [10]: inactive
- Potency [3]: inactive
- Potency [4]: inactive
- Potency [5]: inactive
- Potency [6]: inactive
- Potency [7]: inactive
- Potency [8]: inactive
- Potency [9]: inactive

Structure (SMILES): COC(Cc1ccccc1)OC
- Potency [1]: inactive
- Potency [10]: inactive
- Potency [4]: inactive
- Potency [5]: inactive
- Potency [6]: inactive
- Potency [7]: inactive
- Potency [8]: inactive
- Potency [9]: inactive

Structure (SMILES): CN(C)CC/C=C1\c2ccccc2COc2ccccc21
- Potency [1]: inactive
- Potency [3]: inactive
- Potency [4]: inactive
- Potency [5]: inactive
- Potency [6]: inactive
- Potency [7]: inactive
- Potency [8]: inactive
- Potency [9]: inactive

Structure (SMILES): CCN(CC)CCOc1ccc2c(c1)C(=O)c1cc(OCCN(CC)CC)ccc1-2
- Potency [3]: inactive
- Potency [4]: inactive
- Potency [5]: 10.7 µM (active)
- Potency [6]: inactive
- Potency [7]: inactive

Structure (SMILES): O=C(Nc1ccccc1)OCC(CN1CCCCC1)OC(=O)Nc1ccccc1 (configuration not stated)
- Potency [1]: inactive
- Potency [3]: inactive
- Potency [4]: inactive
- Potency [7]: inactive
- Potency [8]: inactive
- Potency [9]: inactive

Structure (SMILES): CC(C)c1ccc2c(C(C)C)cc(C(C)C)c(S(=O)(=O)O)c2c1
- Potency [2]: inactive
- Potency [10]: inactive
- Potency [3]: inactive
- Potency [4]: inactive
- Potency [5]: inactive
- Potency [7]: inactive
- Potency [8]: inactive
- Potency [9]: inactive

Structure (SMILES): COCCCCCCCCOCCC[Si](C)(O[Si](C)(C)C)O[Si](C)(C)C
- Potency [2]: inactive
- Potency [10]: 21.9 µM (active)
- Potency [3]: inactive
- Potency [4]: inactive
- Potency [5]: 2.45 µM (active)
- Potency [6]: inactive
- Potency [7]: inactive
- Potency [9]: inactive

Structure (SMILES): CCC(C)N(C)C(=O)c1cc2ccccc2c(-c2ccccc2Cl)n1 (configuration not stated)
- Potency [1]: inactive
- Potency [10]: 25.2 µM (active)
- Potency [3]: inactive
- Potency [4]: inactive
- Potency [7]: inactive

Structure (SMILES): CCOC(=O)CC(=O)c1cc(F)c(Cl)nc1Cl
- Potency [10]: inactive
- Potency [3]: inactive
- Potency [4]: inactive
- Potency [6]: inactive
- Potency [8]: inactive

Structure (SMILES): N#Cc1cc2ccccc2c2ccccc12
- Potency [1]: inactive
- Potency [10]: inactive
- Potency [4]: inactive
- Potency [5]: inactive
- Potency [6]: inactive
- Potency [7]: inactive
- Potency [9]: inactive

Structure (SMILES): C#CCOC(=O)[C@@H](C)Oc1ccc(Oc2ncc(Cl)cc2F)cc1
- Potency [1]: inactive
- Potency [10]: inactive
- Potency [4]: inactive
- Potency [5]: inactive
- Potency [7]: inactive
- Potency [8]: inactive
- Potency [9]: inactive

Structure (SMILES): CC(C)(C)c1cc(O)c(C(C)(C)C)cc1O
- Potency [1]: inactive
- Potency [10]: inactive
- Potency [4]: inactive
- Potency [5]: 21.9 µM (active)
- Potency [7]: inactive
- Potency [9]: inactive

Structure (SMILES): CC(=O)/C(C)=C/C1C(C)=CCCC1(C)C (configuration not stated)
- Potency [1]: 17.4 µM (active)
- Potency [3]: inactive
- Potency [4]: inactive
- Potency [5]: inactive
- Potency [6]: inactive
- Potency [7]: 15.5 µM (active)
- Potency [9]: inactive

Structure (SMILES): O=[N+]([O-])c1cccc(Cl)c1Cl
- Potency [2]: inactive
- Potency [10]: inactive
- Potency [3]: inactive
- Potency [4]: inactive
- Potency [5]: inactive
- Potency [6]: inactive
- Potency [7]: inactive
- Potency [8]: inactive

Structure (SMILES): CCOC(=O)[C@H](CCc1ccccc1)N[C@H]1CCc2ccccc2N(CC(=O)O)C1=O
- Potency [2]: inactive
- Potency [10]: 26.8 µM (active)
- Potency [3]: inactive
- Potency [7]: inactive

Structure (SMILES): S=C(S)NCCNC(=S)S
- Potency [1]: inactive
- Potency [10]: inactive
- Potency [4]: inactive
- Potency [5]: inactive
- Potency [6]: inactive
- Potency [7]: inactive
- Potency [9]: inactive

Structure (SMILES): CC[C@H](C)[C@H](N)C(=O)O
- Potency [1]: inactive
- Potency [10]: inactive
- Potency [4]: inactive
- Potency [5]: inactive
- Potency [6]: inactive
- Potency [7]: inactive
- Potency [9]: inactive

Structure (SMILES): CCCCOc1cc(C(=O)OCCN(CC)CC)ccc1N
- Potency [3]: inactive
- Potency [4]: inactive
- Potency [5]: inactive
- Potency [6]: inactive
- Potency [7]: inactive
- Potency [8]: inactive

Structure (SMILES): O=C1c2cccc(O)c2C(=O)c2c(O)cc(CO)cc21
- Potency [2]: inactive
- Potency [10]: inactive
- Potency [3]: inactive
- Potency [4]: inactive
- Potency [7]: inactive
- Potency [8]: inactive
- Potency [9]: inactive

Structure (SMILES): CN(C)CC[C@@H](c1ccc(Br)cc1)c1ccccn1
- Potency [1]: inactive
- Potency [10]: inactive
- Potency [3]: inactive
- Potency [4]: inactive
- Potency [6]: inactive
- Potency [7]: inactive
- Potency [8]: inactive
- Potency [9]: inactive

Structure (SMILES): Cn1sccc1=O
- Potency [1]: inactive
- Potency [3]: inactive
- Potency [4]: inactive
- Potency [5]: inactive
- Potency [6]: inactive
- Potency [7]: inactive
- Potency [9]: inactive

Structure (SMILES): CCCCCc1ccc(N)cc1
- Potency [2]: inactive
- Potency [10]: 49 µM (active)
- Potency [3]: inactive
- Potency [4]: inactive
- Potency [5]: inactive
- Potency [7]: inactive
- Potency [8]: inactive

Structure (SMILES): C[Si](C)O[Si](C)(C)O[Si](C)(C)O[Si](C)C
- Potency [1]: inactive
- Potency [10]: inactive
- Potency [4]: inactive
- Potency [5]: inactive
- Potency [6]: inactive
- Potency [7]: inactive
- Potency [9]: inactive

Structure (SMILES): C=CC(=O)OCC(C)OCC(C)OCC(C)OC(=O)C=C (configuration not stated)
- Potency [1]: 54.9 µM (active)
- Potency [10]: 54.9 µM (active)
- Potency [3]: inactive
- Potency [5]: 43.6 µM (active)
- Potency [6]: inactive
- Potency [7]: inactive
- Potency [8]: inactive
- Potency [9]: inactive

Structure (SMILES): CCCCCCCC/C=C\CCCCCCCC(N)=O
- Potency [2]: inactive
- Potency [3]: inactive
- Potency [4]: inactive
- Potency [6]: inactive
- Potency [7]: inactive

Structure (SMILES): O=C(O)c1cn(C2CC2)c2cc(Cl)c(F)cc2c1=O
- Potency [2]: inactive
- Potency [10]: inactive
- Potency [4]: inactive
- Potency [8]: inactive
